Compounds with a hit are over-represented: about 11% of the library has one in this group of screens.
ALDH1A1 inh = blocks purified human ALDH1A1 activity. Purified ALDH1A1, NADH fluorescence, propionaldehyde substrate. actives 7.3% (n = 220,000). Potency, µM (doses to about 75.3 µM), without a hit: at the top dose activity, negative = inhibition, most hits filed as inhibitors;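 also: potency is read from the fitted curve at half-maximal effect; plate controls were no enzyme wells and a reference inhibitor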
Target sequence (P00352 whole entry, looked up): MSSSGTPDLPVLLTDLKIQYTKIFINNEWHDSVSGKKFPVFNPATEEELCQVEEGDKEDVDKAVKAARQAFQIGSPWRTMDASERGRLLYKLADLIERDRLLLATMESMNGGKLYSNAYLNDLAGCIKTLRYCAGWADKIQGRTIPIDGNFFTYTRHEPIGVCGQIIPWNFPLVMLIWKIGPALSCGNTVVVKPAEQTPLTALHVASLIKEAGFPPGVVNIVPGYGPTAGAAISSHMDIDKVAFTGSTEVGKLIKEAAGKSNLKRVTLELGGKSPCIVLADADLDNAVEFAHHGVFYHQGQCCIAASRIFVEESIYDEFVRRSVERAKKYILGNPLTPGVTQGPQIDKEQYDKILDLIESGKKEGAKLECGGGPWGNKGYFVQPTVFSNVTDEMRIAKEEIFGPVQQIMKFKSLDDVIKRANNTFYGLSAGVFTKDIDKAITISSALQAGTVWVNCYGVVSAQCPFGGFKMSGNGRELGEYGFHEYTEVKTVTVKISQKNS
PNC assembly inh = perinucleolar compartment assembly inhibition; PC3M PTB-GFP, PNC prevalence imaging, 16 h; active compounds read low; activity change (PNC), negative = inhibition, % at 10 µM; actives 3.1% (n = 140,000); AID 2417;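 active = readout at or below -70, meaning at least 70% loss of cells showing the perinucleolar compartment, a nuclear body marking cancer cells; inconclusive = readout between -30 and a set limit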;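 also: plate controls were DMSO wells for no effect and camptothecin positive control wells for full effect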
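Compounds are pinned in duplicate onto adhered PC3M cells stably expressing GFP-tagged PTB and incubated 16 h at 37 C. Cells are then fixed, nuclei stained with Hoechst, and PNC-positive cells counted.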
HPGD inh = HPGD (human) dehydrogenase inhibition. P15428. purified HPGD, NADH fluorescence kinetic, PGE2 substrate. Potency, µM, without a hit: at the highest dose activity change, negative = inhibition, actives largely listed as inhibitors. actives 4.3% (n = 150,000). AID 894; also: potency is read from the fitted curve at half-maximal effect
Target sequence (P15428 whole entry, looked up): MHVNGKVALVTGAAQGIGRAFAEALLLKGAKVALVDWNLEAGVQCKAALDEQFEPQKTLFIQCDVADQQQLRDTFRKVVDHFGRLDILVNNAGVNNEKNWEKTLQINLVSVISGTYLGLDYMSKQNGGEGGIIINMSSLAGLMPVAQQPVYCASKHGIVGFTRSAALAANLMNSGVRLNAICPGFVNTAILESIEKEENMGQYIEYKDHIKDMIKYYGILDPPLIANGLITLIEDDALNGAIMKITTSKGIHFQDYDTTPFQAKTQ
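20 nM HPGD preincubated 15 min at room temperature with compound in 50 mM Tris-HCl pH 8, 0.01% Tween 20. Started with 1 mM NAD+ and 30 uM prostaglandin E2; NADH fluorescence (360/450 nm) read 5 times over 30-s intervals, last minus first.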
IMPase Li cell = cell-permeable IMPase inhibitors with lithium potentiation. CHO-M1 cells, IP1 TR-FRET (IP-One), carbachol + lithium. Potency, µM (doses to about 59.4 µM), without a hit: at the top dose activity, negative = IMPase inhibition, usual class: inhibitors. actives 0.35% (n = 210,000). AID 1457; active = well fitted inhibition curve with a large enough effect; inconclusive = small, poorly fitted or top-dose-only effect; inactive = no such curve, though single readings can be large or run the other way;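 also: IP1 builds up when IMPase is blocked and the TR-FRET signal falls; potency is read from the fitted curve at half-maximal effect; plate controls were basal vehicle for no effect and high inhibitor control for full effect; nearly all actives have a fitted effect of over 50% in size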
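Concentration–response in CHO-M1 cells, lithium-potentiated; 30 min at 37C. IP1 detected by competitive TR-FRET after 10 min lysis at RT. Hill-fitted AC50.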
IMPase cell inh = cell-permeable inhibitors of inositol monophosphatase (IMPase); P97697; CHO-M1 cells, IP1 accumulation, HTRF TR-FRET ratio; inhibition (IP1 accumulation), % at 46.1 µM; 120,000 tested, under 10 active; AID 901; active = well fitted curve in the direction sought with a large enough effect in the signal ratio, not every such curve was filed as active; inconclusive = small, poorly fitted or top-dose-only effect, or a change in a side signal; inactive = no such curve, though single readings can be large or run the other way; the % refers to the signal ratio;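 also: cells stimulated with carbachol in lithium chloride buffer; plate controls were DMSO basal wells for no effect and reference inhibitor wells for full effect; higher means more IMPase inhibition seen as more IP1 and lower FRET ratio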
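CHO-M1 cells (CHO stably expressing M1 receptor), compound up to 46 uM final, stimulated with carbachol (50 uM as added) in buffer with 50mM LiCl, pH 7.4, 30 min at 37C. Cytosolic IP1 read by TR-FRET; AC50 from Hill fits.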
The depositor's hits bear a star; ? = inconclusive; . = not tested or not shown; [ ] = remark or other dose. Unless noted, calls follow the shape of the dose curve; as a rule, active = well fitted inhibition curve with a large enough effect (not every such curve was filed as active); inconclusive = small, poorly fitted or top-dose-only effect, or another doubt; inactive = no such curve, though single readings can be large or run the other way. Unless noted, % is scaled to controls: 0 for no effect and ±100 for the full control effect.

SMILES	ALDH1A1 inh	PNC assembly inh	HPGD inh	IMPase Li cell	IMPase cell inh
Cc1[nH][nH]c(=O)c1C(c1c(C)[nH][nH]c1=O)c1cn(Cc2cccc3ccccc23)c2ccccc12	0.316µM*	-15.5	-10.2%	11.0%[38.3 µM]	10.9
CCc1ccccc1NC(=O)CSc1nc(-c2ccccc2)nn1C(=O)c1cccc([N+](=O)[O-])c1	-2.6%	76.4	12.6µM*	-0.7%[38.3 µM]	4.0
COc1ccc(/C(C)=N/NS(=O)(=O)c2ccccc2)c(OC)c1	?	.	.	-15.7%	.
CN(C)c1ccc(-c2nc(NCCc3cnc[nH]3)c3ccccc3n2)cc1	?	.	.	18.3%	.
CC1(C)S[C@@H]2[C@H](NC(=O)COc3ccccc3)C(=O)N2[C@H]1C(=O)O (tested in a mixture with another compound)	18.0%[20.9 µM]	.	-11.1%	1.0%	2.6[20.6 µM]
COc1cccc(/C=C/C(=O)c2ccc(NC3=NCCCS3)cc2)c1	?	.	.	15.6%	.
[O-]/C(=C(\C(=S)Nc1cccc2ccccc12)[n+]1ccccc1)c1ccc2c(c1)OCCO2	10µM*	-18.1	?	-6.5%[38.3 µM]	7.5
CC(=O)NCCNc1nc(-c2cccnc2)nc2ccccc12	1.2%	.	.	-7.1%	.
COC(=O)[C@@]1(Cc2ccc(OC)cc2)[C@H]2c3cc(C(=O)N4CCCC4)n(CCN4CCOCC4)c3C[C@H]2CN1C(=O)c1ccccc1	3.2%	.	-2.5%	1.1%	.
O=c1c(-c2ccco2)[n+]([O-])c2ccccc2n1OCc1ccccc1[N+](=O)[O-]	14.1µM*	.	.	13.6%	.
COCCCNS(=O)(=O)c1ccc(OC)c(Cl)c1Cl	10µM*	21.4	-9.3%	23.4%[38.3 µM]	4.5
Cc1nnc(SC(C)C(=O)N2CCc3ccccc32)s1 (centres undefined)	6.0%	32.0	-4.8%	-1.2%[38.3 µM]	9.7
CCOC(=O)CCCN	-7.0%[13.5 µM]	.	-4.1%	-13.6%	.
CCOC(=O)c1c(NC(=S)NC)sc2c1CC(C)(C)SC2	25.1µM*	?	?	-13.3%	-17.3
Cc1ccc(S(=O)(=O)NC(=O)Nc2ncc3c(n2)CC(c2ccco2)CC3=O)cc1 (centres undefined)	?	-97.2*	1.0%	3.9%	1.3
CCN1CCN(c2nc3sc4c(c3c(=O)n2-c2ccc(OC)cc2)CCCCC4)CC1	10µM*	38.3	-13.7%	-1.6%[38.3 µM]	6.4
O=c1[nH]c2cc3c(cc2cc1C(c1nnnn1Cc1ccccc1)N1CCCc2ccccc21)OCO3 (centres undefined)	15.1%	-118.9*	-2.7%	-12.3%	-3.7
COc1ccc(NC(=S)Nc2cc(-c3ccccc3)[nH]n2)cc1Cl	10µM*	?	-28.8%	-5.5%	11.4
O=C(c1nc2ccccc2s1)N1CCN(c2ccccn2)CC1	?	-9.2	-7.2%	35.6%[38.3 µM]	-2.5
Cc1cc(/C=N/NC(N)=S)c(C)n1-c1ccc(Br)cc1	15.8µM*	.	.	18.1%	.
O=C1c2ccccc2S(=O)(=O)N1CC1CC(c2ccc(Cl)cc2)=NO1 (centres undefined)	5.62µM*	56.0	17.8µM*	2.9%	.
Cc1ccc(-n2c(Cc3noc4ccccc34)n[nH]c2=S)cc1	14.1µM*	.	.	10.4%	.
CC(C)=CCC/C(C)=C/CC/C(C)=C/CSCC(=O)O	-0.4%	.	-11.9%	3.2%	.
Cc1cccc(OCCNc2nc3c(c(=O)n(C)c(=O)n3C)n2C)c1	-20.9%	-96.6*	-14.6%	7.5%[38.3 µM]	1.5
CC(=O)C1=C(C)Nc2ncnn2C1c1ccc(Cl)cc1Cl (centres undefined)	?	15.8	-26.5%	-0.6%[38.3 µM]	-2.9
SMILES	ALDH1A1 inh	PNC assembly inh	HPGD inh	IMPase Li cell	IMPase cell inh
CN1C[C@@H](C(=O)N[C@]2(C)O[C@]3(O)[C@H]4CCCN4C(=O)[C@H](Cc4ccccc4)N3C2=O)C[C@H]2c3cccc4[nH]cc(c34)C[C@@H]21	.	.	.	.	6.3
O=C(COc1ccc([N+](=O)[O-])cc1)Nc1ccccc1N1CCCC1	?	.	.	17.1%	.
COc1ccc(C2C(C(=O)Nc3ccccc3)=C(C)Nc3nc(-c4ccccc4Cl)nn32)cc1OC (centres undefined)	.	.	.	.	4.5
O=C1CC(c2ccccc2)CC(O)=C1C=NCCN1CCN(Cc2ccccc2)CC1 (centres undefined)	-12.4%	.	.	.	.
C=CCn1cc(/C=N/N2C(=O)C3C4C=CC(C4)C3C2=O)c2ccccc21 (centres undefined)	25.1µM*	.	.	7.2%	.
COc1ccc(NC(=O)N2CCCC(c3nc(-c4ccc(C(C)C)cc4)no3)C2)cc1 (centres undefined)	?	0.1	-17.1%	6.2%[38.3 µM]	8.2
S=c1[nH]nc(-c2cccs2)n1Cc1ccccc1	?	.	.	0.3%	.
Cc1cc2cc(C(c3nnnn3CC3CCCO3)N3CCCc4ccccc43)c(=O)[nH]c2cc1C (centres undefined)	2.51µM*	?	?	21.1%[38.3 µM]	-0.6
CCN(C(=O)CCNC(=O)Cn1cnc2ccccc2c1=O)c1cc(OC)ccc1OC	.	.	.	.	-5.8
Cc1oc2c(O)c(O)ccc2c(=O)c1-c1cnn(-c2ccccc2)c1	28.2µM*	?	17.8µM*	36.7%[38.3 µM]	7.6
Cc1ccc(C(=O)CC(=O)c2cccc(F)c2)c(O)c1	-4.2%	6.8	14.1µM*	16.5%[38.3 µM]	-1.3
Cc1cc(C)cc(NC(=O)CSc2nnc(CNC(=O)c3c(F)cccc3Cl)o2)c1	.	.	.	.	8.3
C=CC[C@@H]1C=C[C@@H](O/N=C2/C[C@@H](O)[C@@H](O)[C@@H]3[C@@H]4C(=O)N(CC)C(=O)[C@H]4CC[C@@H]23)[C@@H](CO)O1	14.2%[13.5 µM]	.	.	.	.
CCOC(=O)C1CCN(S(=O)(=O)c2ccc(OC)c(Cl)c2Cl)CC1	6.31µM*	-1.1	-19.8%	16.5%[38.3 µM]	-1.9
COc1cc2c(C(=O)N3CCN(Cc4ccc5c(c4)OCO5)CC3)cn(C)c(=O)c2cc1OC	2.51µM*	55.1	-13.0%	5.1%	-1.3
CN(C)Cc1nc2ccccc2c(=O)n1Cc1nc(-c2cc3ccccc3o2)cs1	-3.5%	3.4	-11.4%	0.3%[38.3 µM]	-14.0
O=C(NC(=S)Nc1ccc(S(=O)(=O)Nc2ccccc2)cc1)C1CC1	22.4µM*	.	.	14.7%	.
CCN1C(=O)/C(=C/c2ccc(C)s2)SC1=Nc1ccc(OC)cc1	?	26.0	-13.9%	16.9%[38.3 µM]	0.2
COc1cccc(CC(=O)N[C@@H](CCSC)c2nc3ccccc3[nH]2)c1	?	.	.	3.2%	.
COc1ccc(CCn2c(=S)[nH]c3cc(C(=O)NCc4ccco4)ccc3c2=O)cc1OC	0.0501µM*	19.7	?	-10.6%[38.3 µM]	4.6
CCOC(=O)C1(Cc2cccc(OC)c2)CCN(Cc2cccc(OC)c2O)CC1	?	.	.	16.2%	.
CCc1[nH]c(=O)c(C#N)c2c1CCCC2	?	25.8	?	5.7%[38.3 µM]	10.7
COc1cc(/C=C2/NC(=O)N(Cc3ccccc3F)C2=O)cc(OC)c1O	10µM*	.	.	6.0%	.
CC[N+](CC)(CC)CCOc1ccc(/C=C\c2ccccc2)cc1	?	.	?	24.4%	22.2
COc1cccc(CN2CCN(Cc3nc(-c4cccc(F)c4F)oc3C)CC2=O)c1	25.1µM*	.	.	6.7%	.
O=C(Nc1ccc2ccccc2c1)[C@@H]1C[C@H]1[C@@H](NP(=O)(c1ccccc1)c1ccccc1)c1ccccc1	?	-118.9*	?	7.2%	.
CC1CCc2c(nc3ncnn3c2N2CCN(c3ccccc3)CC2)C1 (centres undefined)	?	-5.1	-11.9%	-6.7%[38.3 µM]	?
CSc1nc(N)c2ncn([C@@H]3O[C@H](COP(=O)(O)OP(=O)(O)OP(=O)(O)O)[C@H](O)[C@H]3O)c2n1	7.5%	.	-16.1%	-9.7%	.
